In the library only some 14% were active in any assay of this set; here they are far more common.
Giardia FBPA inh: blocks Giardia fructose-bisphosphate aldolase activity | 290,000 compounds, 0.71% hits | Potency, µM (highest dose often 59.6 µM), for inactives: at the top dose activity, negative = inhibition, usual class: inhibitors | purified Giardia FBPA | AID 2451; also: potency is read from the fitted curve at half-maximal effect; % is scaled to controls: 0 for no effect and ±100 for the full control effect; nearly all actives have a fitted effect of over 55% in size
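Giardia FBPA (40 nM reagent) was preincubated 10 min at RT with compound (up to 57.5 uM final), then substrate plus GAPDH/TPI/NAD/arsenate coupling system with diaphorase/resazurin was added; resorufin fluorescence (525/598 nm) was read after 20 min.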
LmPK inhibitor: LmPK (Leishmania mexicana) enzyme inhibition; Potency, µM (series often up to 57.5 µM), inactives show top-dose activity change, negative = inhibition, usual class: inhibitors; 290,000 compounds, 0.37% hits; AID 1721; Q27686; purified LmPK, Kinase-Glo ATP luminescence, 1 h; also: potency is read from the fitted curve at half-maximal effect; % is scaled to controls: 0 for no effect and ±100 for the full control effect
Target sequence (Q27686 whole entry, looked up): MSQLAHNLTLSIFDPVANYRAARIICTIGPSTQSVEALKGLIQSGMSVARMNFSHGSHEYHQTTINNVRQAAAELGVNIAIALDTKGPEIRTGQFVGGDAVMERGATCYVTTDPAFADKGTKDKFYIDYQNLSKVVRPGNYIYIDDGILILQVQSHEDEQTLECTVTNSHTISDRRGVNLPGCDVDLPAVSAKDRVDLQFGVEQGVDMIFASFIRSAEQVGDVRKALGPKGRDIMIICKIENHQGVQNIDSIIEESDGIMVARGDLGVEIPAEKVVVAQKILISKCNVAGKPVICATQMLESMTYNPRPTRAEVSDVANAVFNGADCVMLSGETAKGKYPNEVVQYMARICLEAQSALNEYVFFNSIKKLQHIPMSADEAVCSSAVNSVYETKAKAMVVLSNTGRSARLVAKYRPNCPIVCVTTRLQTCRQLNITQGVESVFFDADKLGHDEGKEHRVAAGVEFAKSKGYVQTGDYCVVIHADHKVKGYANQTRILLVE
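Kinase-Glo luminescence read after 1 h RT reaction of 0.1 nM LmPK with 0.5 mM PEP and 0.1 mM ADP. Activity scaled between uninhibited and enzyme-free controls.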
Cycloheximide cs: counter-screen hit for Shiga toxin inhibitors, cycloheximide. cell reporter, cycloheximide protein synthesis inhibition counterscreen. max response, %. 300,000 compounds, 12% hits. AID 2314; in the data active = max response mostly above about 13%, no sharp cut-off; inactive = mostly below about 14%; also: read at 38.3 µM for the half of the compounds with a filed dose; 0% is about no effect
Shiga inhibitor: inhibitors of Shiga toxin in Vero cells | Vero cells, Shiga toxin protein synthesis inhibition reporter | inhibition, % at 38.7 µM | 290,000 compounds, 9.2% hits | AID 2315; in the data active = inhibition mostly above about 28%, no sharp cut-off; inactive = mostly below about 43%; also: 0% is about no effect
NS1 function inh: influenza NS1 inhibition. Potency, µM (top dose mostly 46.1 µM), without a hit: at the highest dose activity, positive = more growth. 270,000 compounds, 0.4% hits; calls by dose curve; also: potency is read from the fitted curve at half-maximal effect; actives are rising curves; nearly all actives have a fitted effect of over 50% in size
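S. cerevisiae expressing influenza A NS1, grown in glucose, washed, then diluted 1:100 into pH 6.0 -URA galactose medium with 23 nl compound. Growth recovery read as OD600; NS1-free strain serves as control.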
The depositor's hits bear a star; ? = inconclusive; nt = not tested or not shown; + = active, no number; ! = repeats disagree; [ ] = dose if it differs, or a comment. Unless noted, calls follow the shape of the dose curve; as a rule, active = well fitted curve in the direction sought with a large enough effect; inconclusive = small, poorly fitted or top-dose-only effect, or another doubt; inactive = no such curve, though single readings can be large; an effect the other way counts as inactive or inconclusive.

SMILES | Giardia FBPA inh | LmPK inhibitor | Cycloheximide cs | Shiga inhibitor | NS1 function inh
Cc1ccc(Nc2ncnc3c2nnn3Cc2ccccc2)cc1 | 0% | 5% | 23* | 49* | -3%
CN(Cc1ccco1)c1ncncc1-c1cccc(C#N)c1 | -18% | nt | nt | nt | nt
FC(F)(F)c1ccccc1-c1cc(NCc2cccs2)ncn1 | 0% | nt | nt | nt | nt
CC(/C=C/c1ccccc1)=N\Nc1ccccc1[N+](=O)[O-] | -1% | -3% | 32* | 89* | nt
Cc1ccc(C(=O)N2CCN(c3ccccc3)CC2)cc1C | 4% | 1% | 27* | 43* | -10%
CCCCCCC(=O)Nc1c2c(nc3ccccc13)N(C)CC2 | 12% | 1% | -2 | 19 | 2%
O=C(N/N=C/c1cccc([N+](=O)[O-])c1)c1cccc(Br)c1 | 4% | 1% | 22* | 24 | nt
O=C(NCc1ccccc1)c1ccc(Br)cc1Br | 16% | 2% | 23* | + | 3%
CCC(=O)Nc1ccc2c(c1)ncn2C | 0% | 0% | -2 | 5 | 0%
COc1cccc(C(=O)NC23CC4CC(CC(C4)C2)C3)c1 | 8% | 3% | 15* | 18 | -20%
CCc1ccccc1N1CSC2=C(C#N)C(c3cc(OC)c(OC)cc3OC)CC(=O)N2C1 (stereo not drawn) | 4.5µM* | -6% | 6 | -24 | 10µM*
C=CCNC(=S)Nc1ccc(N(C)C)cc1 | -28% | 4% | 29* | 24 | 7%
O=C(Nc1ccc2sccc2c1)c1cccc(N2C(=O)CCC2=O)c1 | -11% | -8% | 37* | 92* | -6%
C/C(=N\O)C1(C)N(O)C(C)(C)C(c2ccco2)=[N+]1[O-] (stereo not drawn) | 0% | 0% | -8 | -12 | 7%
c1ccc2c(c1)NCCS2 | -23% | 4% | 47* | 80* | ?
CCCCc1nc2cc(C(=O)NC(C)c3cnn(C)c3)ccc2o1 (stereo not drawn) | nt | -9% | 34* | 66* | 3%
Cc1nc(C(C)N(C)Cc2nc(-c3ccc4c(c3)OCO4)no2)c(C)s1 (stereo not drawn) | 0% | 3% | 51* | 45 | -11%
O=C(Nc1ccccc1)NC1CC2CCC(C1)N2 (stereo not drawn) | 2% | 3% | -6 | -6 | -3%
CN(C)c1ccc(/C=N/NC(=O)CCCO)cc1 | -1% | -2% | 41* | 63* | nt
Nc1ccc(-c2c3ccc(=O)cc-3oc3cc(O)ccc23)cc1C(=O)O | -15% | 3% | -4 | -7 | 4%
CCOC(=O)c1c(C)n(-c2ccccc2)c2ccc(OCCN(C)C)cc12 | 5% | 1% | -6 | 17 | 4%
O=C(Nc1ccccn1)c1cc2ccccc2o1 | -6% | 10µM* | -2 | -7 | -11%
CCn1c(CNC(=O)c2ccccc2Br)nnc1SCC(=O)Nc1nncs1 | ? | -3% | 0 | -4 | 14%
CCN(CC)c1nc2ccccc2n(Cc2cccc(OC)c2)c1=O | 6% | -3% | 4 | -5 | -28%
COc1cccc(NC(=O)COC(=O)c2c(F)cccc2Cl)c1 | -6% | 2% | 37* | 95* | -3%
SMILES | Giardia FBPA inh | LmPK inhibitor | Cycloheximide cs | Shiga inhibitor | NS1 function inh
CC(=O)Nc1ccc(C(=O)OCCCOC(=O)c2ccc(NC(C)=O)cc2)cc1 | nt | -6% | -2 | -2 | 12%
Cc1ccc(Cn2c(/C=C/c3ccco3)nc3ccccc32)cc1 | -11% | -7% | 103* | 161* | -16%
Oc1ccc(Br)cc1-c1cc(-c2ccccc2)n[nH]1 | 7% | 2% | 16* | 16 | -17%
CN(C)c1cccc(C(=O)N/N=C/c2ccsc2)c1 | -11% | -3% | 67* | 80* | 6%
CCCCNC(=O)CSc1nnc(Cc2ccc(Cl)c(Cl)c2)c(=O)[nH]1 | -8% | 4% | -5 | -9 | 17%
Cc1cc(C(=O)COC(=O)c2ccco2)c(C)n1Cc1ccco1 | -15% | -1%[11.5 µM] | -2 | -12 | nt
c1ccc(-c2csc(Nc3ccccn3)n2)cc1 | 10% | -5% | 60* | 82* | -12%
S=C(Nc1ccccc1Cl)N1CCC(c2ccccc2)C1 (stereo not drawn) | 5% | -5% | 44* | 131* | nt
COC(=O)Nc1nc2c(s1)CCCC2 | 2% | -6% | 28* | 36* | 1%
CSCCC(NC(=O)COc1ccccc1)C(=O)NCCOc1ccc(C)cc1 (stereo not drawn) | nt | -6% | -2 | -10 | -13%
Cc1cccc(C)c1OCc1cc(C(=O)N2CCCC2c2nonc2C)no1 (stereo not drawn) | nt | -13% | 41 | 18 | -43%
CC1(c2ccc(OC(F)F)cc2)NC(=O)N(CC(=O)Nc2cccc(F)c2)C1=O (stereo not drawn) | -12% | 5% | -2 | -2 | 0%
COc1cccc(CN=c2c([N+](=O)[O-])nn(-c3ccccc3C)n2O)c1 | -4% | 0% | 2 | 33 | nt
O=C1CC(c2ccccc2)CC(O)=C1C=Nc1ccc(O)cc1 (stereo not drawn) | -2% | 4% | 18* | 62 | 1%
Cc1ccc(C(=O)NCc2ccccc2)cc1Br | -3% | 3% | 17* | 24 | -19%
O=C(O)C(Cc1c[nH]c2ccccc12)NS(=O)(=O)c1cccc(Cl)c1Cl (stereo not drawn) | 12% | -6% | 5 | -1 | -2%
CC(C)NC(=O)c1cc2c(=O)n3ccccc3nc2s1 | 15% | 4% | 2 | -2 | -1%
CCn1cc(C(=O)O)c(=O)c2cnc(N3CCN(C(=S)NC(=O)c4ccc(Cl)cc4)CC3)nc21 | -1% | 14µM* | 2 | -13 | -3%
O=C(Nc1nccs1)C1CCCCN1S(=O)(=O)c1ccccc1 (stereo not drawn) | -14% | 8% | 2 | 5 | 0%
Cc1oc2c(CN3CCCCC3)c(O)ccc2c(=O)c1-c1ccc(Cl)cc1 | -1% | 5% | -2 | -8 | 3%
Cc1cc(Nc2ccc(C)c(Cl)c2)nc(N2CCOCC2)n1 | -12% | 9% | 7.5* | 13 | -53%
COc1ccccc1-n1cnc2cc(C(=O)NC3CCCC3)ccc21 | -3% | 9% | 2 | 19* | -2%
Cn1cc([N+](=O)[O-])c(C(=O)NC2CCCCCC2)n1 | nt | -6% | 0 | -5 | 10%
CN(C(=S)NC(=O)c1ccc(F)cc1)C1CCCCC1 | nt | 0% | 19* | 29 | -11%
N=C(N)SCc1nc(-c2ccc(Cl)cc2)no1 | nt | nt | nt | nt | -6%
SMILES | Giardia FBPA inh | LmPK inhibitor | Cycloheximide cs | Shiga inhibitor | NS1 function inh
NNC(=O)CNC(c1ccccc1)c1cc(Br)ccc1NC(=O)c1ccccc1Br (stereo not drawn) | 3% | 1% | -5 | -6 | ?
O=C(Cc1ccccc1)Nc1ccc2oc(-c3ccncc3)nc2c1 | -7% | -3% | 15 | 33 | -1%
CC(=O)NNc1nc(-c2ccc(NC(C)=O)cc2)cs1 | -10% | 1% | 3 | 11 | ?
CCc1nc2nc(C)c(NS(=O)(=O)c3ccc(C4CCCCC4)cc3)c(=O)n2[nH]1 | 0% | 2% | -5 | -8 | 21%
O=C(NN=C1CCCCCCC1)c1ccc2ccccc2n1 | 1% | 3% | 17* | 27 | nt
Cc1ccc2nc(SCC(=O)N3CCCC3)[nH]c2c1 | 5% | -9% | 22* | 92 | -11%
CC(=O)c1cccc(NC(=O)Nc2cccs2)c1 | -16% | -10% | -1 | -2 | 9%
COC1(OC)C(/C=C/c2ccc(Cl)cc2)C(C#N)(C#N)C1(OC)OC (stereo not drawn) | -18% | -2% | 19* | 41* | -17%
